Experimental data reported in PubChem BioAssay (NCI).
About 83,000 compounds went through this panel and 20% of them were active in at least one assay; those are over-represented in the sample as a whole.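 Activity criterion: percent growth below 10, measured after cells in 96-well plates were exposed to a single compound concentration for 48 hours.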 Calls of active or inactive are those of the source.

System: MDA-MB-468 breast
Assay: NCI-60 one-dose screen, 48 h (100 = growth as untreated, 0 = no growth, -100 = all killed)
Conditions: 10 µM unless noted

Compound	growth
O=C(Cn1cc(CN2C(=O)c3ccc([N+](=O)[O-])cc3C2=O)nn1)Nc1ccccc1Br	111% (inactive)
O=C1/C(=C/c2cccc(OCc3ccccc3)c2)Oc2cc(OCCN3CCCCC3)ccc21	80.4% (inactive)
O=C(CCCCN1CCOCC1)Nc1ccc(Cn2nnc3c2C(=O)c2nnn(Cc4ccc(NC(=O)CCCCN5CCOCC5)cc4)c2C3=O)cc1	-76.9% (active)
CCCC(=O)Oc1ccc(/C(=C(/CC)Cc2ccccc2)c2ccc(OCCN3CCCC3)cc2)cc1	42.8% (inactive)
COC(=O)C(O)c1ccccc1 (stereo not drawn)	112% (inactive)
CNC(=O)c1ccccc1Nc1nc(Nc2ccc3c(c2OC)CCC[C@H](N2CCN(CCO)CC2)C3)ncc1Cl	-52.8% (active)
COc1cc(-c2csc(NC(=O)c3cc(-n4cnc(C)c4)cc(C(F)(F)F)c3)n2)cc(OC)c1OC	78.4% (inactive)
CN1CCN(Cc2ccc(NC(=O)c3cncc(C#Cc4c(N)ncc5ccccc45)c3)cc2C(F)(F)F)CC1	-71.6% (active)
CC(CN1CCN(CC(C)Nc2ccnc3cc(Cl)ccc23)CC1)Nc1ccnc2cc(Cl)ccc12 (stereo not drawn)	-62.8% (active)
COC(=O)C1=C(C(=O)Nc2cccnc2)C2OC1(C(Cc1ccccc1)Oc1ccccc1)C1OC21 (stereo not drawn)	-66.3% (active)
Nc1ccc(C(=O)/C=C/c2ccccc2)cc1	87.4% (inactive)
COc1cc(CCn2nnc3c(Nc4ccc(N5CCOCC5)cc4)ncnc32)cc(OC)c1	80.6% (inactive)
COc1cc(NC(N)=NCCC(C)(C)c2ccc(C(F)(F)F)cc2)ncc1C#N	-39.1% (active)
